From the supplement of paper PMC4466140

Assays:
Experiment in all cases: SPOT peptide array binding signal intensity (averaged, normalized) (arbitrary units (background-subtracted, floor 0; scale differs between SH3 domains)); higher = stronger binding of the SH3 domain to the peptide
SpBzz1-D2 = target: SpBzz1-D2
In short: (§1)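 SH3 domains from four yeast species were expressed as GST fusions in E. coli BL21(DE3) and purified on glutathione Sepharose. Each was incubated at 10 μg/ml overnight at 4°C in TBS-based blocking buffer on cellulose membranes bearing synthetic 15-mer peptides, in which serines replaced cysteines. Bound protein was detected with anti-GST antibody, an HRP anti-mouse secondary and luminol, then imaged and quantified with Genespotter. The binding signal is the normalized, background-subtracted spot intensity averaged over replicates, in arbitrary units that are not the same from one domain to another.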

SpCyk3 = target: SpCyk3
In short: as §1

SpHof1 = target: SpHof1
In short: as §1

SpHof1-2 = target: SpHof1-2
In short: as §1

SpHof1-3 = target: SpHof1-3
In short: as §1

SpHse1 = target: SpHse1
In short: as §1

SpLsb1 = target: SpLsb1
In short: as §1

SpLsb4 = target: SpLsb4
In short: as §1

SpMyo1 = target: SpMyo1
In short: as §1

SpNbp2 = target: SpNbp2
In short: as §1

SpPex13 = target: SpPex13
In short: as §1

SpRvs167 = target: SpRvs167
In short: as §1

SpSla1-D1-D2 = target: SpSla1-D1-D2
In short: as §1

SpSla1-D3 = target: SpSla1-D3
In short: as §1

AgAbp1 = target: AgAbp1
In short: as §1

AgBbc1 = target: AgBbc1
In short: as §1

AgBem1-D1 = target: AgBem1-D1
In short: as §1

AgBzz1-D1 = target: AgBzz1-D1
In short: as §1

AgBzz1-D2 = target: AgBzz1-D2
In short: as §1

AgCyk3 = target: AgCyk3
In short: as §1

AgFus1 = target: AgFus1
In short: as §1

AgHof1 = target: AgHof1
In short: as §1

AgHse1 = target: AgHse1
In short: as §1

AgLsb1 = target: AgLsb1
In short: as §1

AgLsb4 = target: AgLsb4
In short: as §1

AgMyo5 = target: AgMyo5
In short: as §1

AgNbp2 = target: AgNbp2
In short: as §1

AgRvs167 = target: AgRvs167
In short: as §1

AgSho1 = target: AgSho1
In short: as §1

AgSla1-D1-D2 = target: AgSla1-D1-D2
In short: as §1

AgSla1-D3 = target: AgSla1-D3
In short: as §1

CaAbp1-D1 = target: CaAbp1-D1
In short: as §1

CaAbp1-D2 = target: CaAbp1-D2
In short: as §1

CaBbc1 = target: CaBbc1
In short: as §1

CaBem1-D1 = target: CaBem1-D1
In short: as §1

CaBzz1-D1 = target: CaBzz1-D1
In short: as §1

CaBzz1-D2 = target: CaBzz1-D2
In short: as §1

CaCyk3 = target: CaCyk3
In short: as §1

CaFus1 = target: CaFus1
In short: as §1

CaHof1 = target: CaHof1
In short: as §1

CaHse1 = target: CaHse1
In short: as §1

CaLsb1 = target: CaLsb1
In short: as §1

CaLsb4 = target: CaLsb4
In short: as §1

CaMyo5 = target: CaMyo5
In short: as §1

CaNbp2 = target: CaNbp2
In short: as §1

CaRvs167 = target: CaRvs167
In short: as §1

CaRvs167-3 = target: CaRvs167-3
In short: as §1

CaSho1 = target: CaSho1
In short: as §1

CaSla1-D1-D2 = target: CaSla1-D1-D2
In short: as §1

CaSla1-D3 = target: CaSla1-D3
In short: as §1

ScAbp1 = target: ScAbp1
In short: as §1

ScBbc1 = target: ScBbc1
In short: as §1

ScBem1-D1 = target: ScBem1-D1
In short: as §1

ScBzz1-D1 = target: ScBzz1-D1
In short: as §1

ScBzz1-D2 = target: ScBzz1-D2
In short: as §1

ScCyk3 = target: ScCyk3
In short: as §1

ScFus1 = target: ScFus1
In short: as §1

ScHof1 = target: ScHof1
In short: as §1

ScHse1 = target: ScHse1
In short: as §1

ScLsb1 = target: ScLsb1
In short: as §1

ScLsb2 = target: ScLsb2
In short: as §1

ScLsb3 = target: ScLsb3
In short: as §1

ScLsb4 = target: ScLsb4
In short: as §1

ScMyo3 = target: ScMyo3
In short: as §1

ScMyo5 = target: ScMyo5
In short: as §1

ScNbp2 = target: ScNbp2
In short: as §1

ScPex13 = target: ScPex13
In short: as §1

ScRvs167 = target: ScRvs167
In short: as §1

ScSho1 = target: ScSho1
In short: as §1

ScSla1-D1-D2 = target: ScSla1-D1-D2
In short: as §1

ScSla1-D3 = target: ScSla1-D3
In short: as §1

SpAbp1-D1 = target: SpAbp1-D1
In short: as §1

SpBbc1 = target: SpBbc1
In short: as §1

SpBzz1-D1 = target: SpBzz1-D1
In short: as §1

APKHAPPPVPNETDN
SPOT peptide array binding signal intensity (SpBzz1-D2): ≤ 0
SPOT peptide array binding signal intensity (SpCyk3): ≤ 0
SPOT peptide array binding signal intensity (SpHof1): ≤ 0
SPOT peptide array binding signal intensity (SpHof1-2): ≤ 0
SPOT peptide array binding signal intensity (SpHof1-3): ≤ 0
SPOT peptide array binding signal intensity (SpHse1): 140
SPOT peptide array binding signal intensity (SpLsb1): ≤ 0
SPOT peptide array binding signal intensity (SpLsb4): ≤ 0
SPOT peptide array binding signal intensity (SpMyo1): 691
SPOT peptide array binding signal intensity (SpNbp2): ≤ 0
SPOT peptide array binding signal intensity (SpPex13): ≤ 0
SPOT peptide array binding signal intensity (SpRvs167): 2.5
SPOT peptide array binding signal intensity (SpSla1-D1-D2): ≤ 0
SPOT peptide array binding signal intensity (SpSla1-D3): ≤ 0

PHNPSPFFPPPDFND
SPOT peptide array binding signal intensity (AgAbp1): ≤ 0
SPOT peptide array binding signal intensity (AgBbc1): 3
SPOT peptide array binding signal intensity (AgBem1-D1): 16.5
SPOT peptide array binding signal intensity (AgBzz1-D1): 5
SPOT peptide array binding signal intensity (AgBzz1-D2): 22
SPOT peptide array binding signal intensity (AgCyk3): ≤ 0
SPOT peptide array binding signal intensity (AgFus1): ≤ 0
SPOT peptide array binding signal intensity (AgHof1): ≤ 0
SPOT peptide array binding signal intensity (AgHse1): 71
SPOT peptide array binding signal intensity (AgLsb1): 3
SPOT peptide array binding signal intensity (AgLsb4): ≤ 0
SPOT peptide array binding signal intensity (AgMyo5): 610
SPOT peptide array binding signal intensity (AgNbp2): 42
SPOT peptide array binding signal intensity (AgRvs167): 0.667
SPOT peptide array binding signal intensity (AgSho1): ≤ 0
SPOT peptide array binding signal intensity (AgSla1-D1-D2): ≤ 0
SPOT peptide array binding signal intensity (AgSla1-D3): ≤ 0
SPOT peptide array binding signal intensity (CaAbp1-D1): 2
SPOT peptide array binding signal intensity (CaAbp1-D2): 28
SPOT peptide array binding signal intensity (CaBbc1): 14
SPOT peptide array binding signal intensity (CaBem1-D1): ≤ 0
SPOT peptide array binding signal intensity (CaBzz1-D1): 1.5
SPOT peptide array binding signal intensity (CaBzz1-D2): 1.53e-05
SPOT peptide array binding signal intensity (CaCyk3): 1
SPOT peptide array binding signal intensity (CaFus1): 32.5
SPOT peptide array binding signal intensity (CaHof1): ≤ 0
SPOT peptide array binding signal intensity (CaHse1): 2
SPOT peptide array binding signal intensity (CaLsb1): ≤ 0
SPOT peptide array binding signal intensity (CaLsb4): 28
SPOT peptide array binding signal intensity (CaMyo5): 112

GPPPPLPPPLFPSSS
SPOT peptide array binding signal intensity (AgAbp1): ≤ 0
SPOT peptide array binding signal intensity (AgBbc1): ≤ 0
SPOT peptide array binding signal intensity (AgBem1-D1): 31
SPOT peptide array binding signal intensity (AgBzz1-D1): ≤ 0
SPOT peptide array binding signal intensity (AgBzz1-D2): ≤ 0
SPOT peptide array binding signal intensity (AgCyk3): ≤ 0
SPOT peptide array binding signal intensity (AgFus1): ≤ 0
SPOT peptide array binding signal intensity (AgHof1): 1830
SPOT peptide array binding signal intensity (AgHse1): 62.5
SPOT peptide array binding signal intensity (AgLsb1): ≤ 0
SPOT peptide array binding signal intensity (AgLsb4): ≤ 0
SPOT peptide array binding signal intensity (AgMyo5): 1900
SPOT peptide array binding signal intensity (AgNbp2): ≤ 0
SPOT peptide array binding signal intensity (AgRvs167): 1
SPOT peptide array binding signal intensity (AgSho1): ≤ 0
SPOT peptide array binding signal intensity (AgSla1-D1-D2): ≤ 0
SPOT peptide array binding signal intensity (AgSla1-D3): ≤ 0
SPOT peptide array binding signal intensity (CaAbp1-D1): 1
SPOT peptide array binding signal intensity (CaAbp1-D2): ≤ 0
SPOT peptide array binding signal intensity (CaBbc1): 1
SPOT peptide array binding signal intensity (CaBem1-D1): 114
SPOT peptide array binding signal intensity (CaBzz1-D1): 93
SPOT peptide array binding signal intensity (CaBzz1-D2): 10
SPOT peptide array binding signal intensity (CaCyk3): ≤ 0
SPOT peptide array binding signal intensity (CaFus1): ≤ 0
SPOT peptide array binding signal intensity (CaHof1): 178
SPOT peptide array binding signal intensity (CaHse1): 1.5
SPOT peptide array binding signal intensity (CaLsb1): ≤ 0
SPOT peptide array binding signal intensity (CaLsb4): 11.5
SPOT peptide array binding signal intensity (CaMyo5): 284
SPOT peptide array binding signal intensity (CaNbp2): 6.5
SPOT peptide array binding signal intensity (CaRvs167): 7.83
SPOT peptide array binding signal intensity (CaRvs167-3): 1.5
SPOT peptide array binding signal intensity (CaSho1): ≤ 0
SPOT peptide array binding signal intensity (CaSla1-D1-D2): ≤ 0
SPOT peptide array binding signal intensity (CaSla1-D3): ≤ 0
SPOT peptide array binding signal intensity (ScAbp1): ≤ 0
SPOT peptide array binding signal intensity (ScBbc1): ≤ 0
SPOT peptide array binding signal intensity (ScBem1-D1): ≤ 0
SPOT peptide array binding signal intensity (ScBzz1-D1): 1.5
SPOT peptide array binding signal intensity (ScBzz1-D2): ≤ 0
SPOT peptide array binding signal intensity (ScCyk3): ≤ 0
SPOT peptide array binding signal intensity (ScFus1): ≤ 0
SPOT peptide array binding signal intensity (ScHof1): 1900
SPOT peptide array binding signal intensity (ScHse1): ≤ 0
SPOT peptide array binding signal intensity (ScLsb1): 288
SPOT peptide array binding signal intensity (ScLsb2): 12
SPOT peptide array binding signal intensity (ScLsb3): 110
SPOT peptide array binding signal intensity (ScLsb4): 20
SPOT peptide array binding signal intensity (ScMyo3): 1490
SPOT peptide array binding signal intensity (ScMyo5): 901
SPOT peptide array binding signal intensity (ScNbp2): ≤ 0
SPOT peptide array binding signal intensity (ScPex13): 4060
SPOT peptide array binding signal intensity (ScRvs167): 32.5
SPOT peptide array binding signal intensity (ScSho1): ≤ 0
SPOT peptide array binding signal intensity (ScSla1-D1-D2): ≤ 0
SPOT peptide array binding signal intensity (ScSla1-D3): ≤ 0
SPOT peptide array binding signal intensity (SpAbp1-D1): ≤ 0
SPOT peptide array binding signal intensity (SpBbc1): ≤ 0
SPOT peptide array binding signal intensity (SpBzz1-D1): 683
SPOT peptide array binding signal intensity (SpBzz1-D2): 4.25
SPOT peptide array binding signal intensity (SpCyk3): ≤ 0
SPOT peptide array binding signal intensity (SpHof1): ≤ 0
SPOT peptide array binding signal intensity (SpHof1-2): ≤ 0
SPOT peptide array binding signal intensity (SpHof1-3): ≤ 0
SPOT peptide array binding signal intensity (SpHse1): 40.8
SPOT peptide array binding signal intensity (SpLsb1): 184
SPOT peptide array binding signal intensity (SpLsb4): 225
SPOT peptide array binding signal intensity (SpMyo1): 1290
SPOT peptide array binding signal intensity (SpNbp2): ≤ 0
SPOT peptide array binding signal intensity (SpPex13): ≤ 0
SPOT peptide array binding signal intensity (SpRvs167): 1430
SPOT peptide array binding signal intensity (SpSla1-D1-D2): ≤ 0
SPOT peptide array binding signal intensity (SpSla1-D3): ≤ 0
